Sampled rows, rich in hits. Any-hit rate of the full collection: about 2.5%.
TSG101-PTAP inh – qHTS Validation Assay for Inhibitors of HIV-1 Budding by Blocking the Interaction of PTAP/TSG101: Sytravon Library Screen. Tumor susceptibility gene 101 protein (Homo sapiens), Q99816. Fluorescence polarization, FITC-PTAP peptide/Tsg101, 20 min. Potency, µM (titrated, usually from 115 µM), actives largely listed as inhibitors. 44,000 tested, under 10 active. AID 1347069, 2019
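Fluorescence polarization: Tsg101 binding domain (10 uM final) in 10 mM HEPES pH 7.5, 0.15 M NaCl, 0.01% Tween 20, 3 mM EDTA, 0.1 mM TCEP; compounds pinned; FITC-PTAP peptide 50 nM final; 20 min, r.t.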
NTMT1 inhibitor – Primary qHTS for Inhibitors of N-terminal methyltransferase 1 (NTMT1): MTaseGlo Assay. NTMT1 MTase-Glo SAH luminescence, purified enzyme. Potency, µM (titrated, usually from 114 µM), usual class: inhibitors. N-terminal Xaa-Pro-Lys N-methyltransferase 1 (Homo sapiens), Q9BV86. AID 1645870, 2021. hit rate 2.5% among 59,000; further: nearly all actives have a fitted effect of over 65% in size
Target sequence (Q9BV86 whole entry, looked up): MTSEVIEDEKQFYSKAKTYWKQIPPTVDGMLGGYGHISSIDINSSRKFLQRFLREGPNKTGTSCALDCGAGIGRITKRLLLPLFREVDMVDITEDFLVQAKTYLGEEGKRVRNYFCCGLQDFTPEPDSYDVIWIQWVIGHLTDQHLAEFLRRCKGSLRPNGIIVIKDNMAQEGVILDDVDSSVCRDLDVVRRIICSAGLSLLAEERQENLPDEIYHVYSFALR
GALK inh – qHTS Assay for Inhibitors of Human Galactokinase (GALK): NCGC Sytravon Library Screen; P51570; recombinant GALK, Kinase-Glo ATP luminescence, 1 h; 44,000 tested, under 10 active; Potency, µM (titrated, usually from 57.5 µM), most hits filed as inhibitors; AID 1347072, 2019
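Human GALK (5 nM) was incubated with 35 uM ATP and 100 uM galactose in 20 mM HEPES pH 8.0 with MgCl2, NaCl, DTT and BSA for 1 h at room temperature. Remaining ATP was measured by Kinase-Glo Plus luminescence.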
HTT-AS promoter – Primary qHTS for Identification of Small Molecule Activators of Huntingtin-Antisense Promoter Activity. HEK293 HTT-AS promoter firefly luciferase reporter, 24 h; response scale: percent change from vehicle, -100% = no light. Potency, µM (doses to about 57.5 µM), actives largely listed as activators. hit rate 0.24% among 48,000; further: nearly all actives have a fitted effect of over 55% in size
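Luminescence was read after Dual-Glo reagent and a 10 min room-temperature incubation. Values were normalized to vehicle (0% activity) and zero RLU (-100% activity). Reporter HEK293 cells had been exposed to compounds (up to 57.5 uM final) for 24 h.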
HTT promoter inh – Primary qHTS for Identification of Small Molecule Inhibitors of Huntingtin Promoter Activity | HEK293 HTT promoter firefly luciferase reporter, 24 h | Potency, µM (highest dose often 57.5 µM), most hits filed as inhibitors | hit rate 0.93% among 48,000 | AID 1508623, 2021; further: nearly all actives have a fitted effect of over 50% in size
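HEK293 Fluc reporter, 2,500 cells/well, 24 h pre-culture; cpds up to 57.5 uM final, 24 h 37 degrees C; Dual-Glo, 10 min RT; normalized vehicle = 0%, zero RLU = -100%.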
SKOV3 invasion – Primary qHTS assay for Inhibitors of ovarian cancer metastasis using an organotypic tumor microenvironment (TME) model. SKOV3ip1-GFP adhesion/invasion on 3D omental model, fluorescence. Potency, µM (titrated, usually from 45.8 µM), most hits filed as inhibitors. hit rate 0.1% among 46,000. AID 1963576, 2024; further: nearly all actives have a fitted effect of over 65% in size
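Adhesion/invasion was scored as fixed GFP-labeled SKOV3ip1 cell counts (488/509 nm), normalized to DMSO and tomatine controls. Cancer cells in serum-free medium, with four compound doses (0.36-46 umol/L), sat 2 hr at RT then 16 hr at 37 C on a 48 hr fibroblast/mesothelial/ECM culture.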
DYRK1A inh-1 – Assay for Inhibitors of Dual-Specificity Tyrosine-(Y)-Phosphorylation Regulated Kinase 1A (Kinase-Glo assay); AID 2705, 2010; shares compounds with NTMT1 inhibitor; recombinant DYRK1A, Kinase-Glo ATP depletion luminescence; Potency, µM (top dose mostly 76.9 µM), actives largely listed as inhibitors; hit rate 80% among 100
CLK4 inh – Kinase Inhibition Study on Inhibitors of CDC-like Kinase 4 (Reaction Biology data): SAR round 2; Reaction Biology kinase assay, 10 uM ATP; shares compounds with NTMT1 inhibitor; hit rate 100% among 65; Potency, µM, hits mostly inhibitors; calls by dose curve
DYRK1A inh-2 – Kinase Inhibition Study on Inhibitors of Dyrk1a (Reaction Biology data). shares compounds with NTMT1 inhibitor. Reaction Biology kinase assay, 10 uM ATP. Potency, µM, actives largely listed as inhibitors. hit rate 90% among 65;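 active means compounds that showed inhibition of Dyrk1a and received a fitted potency; inactive means compounds that showed no inhibition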
CLK2 inh – Kinase Inhibition Study on Inhibitors of CDC-like Kinase 2 (Reaction Biology data); Potency, µM, usual class: inhibitors; shares compounds with NTMT1 inhibitor; Reaction Biology kinase assay, 10 uM ATP; AID 504427, 2011; hit rate 90% among 65;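 active means compound that inhibits Clk2 kinase in the dose series, with an IC50 potency reported; inactive means no inhibition seen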
CLK3 RBC – Kinase Inhibition Study on Inhibitors of CDC-like Kinase 3 (Reaction Biology data); Potency, µM, most hits filed as inhibitors; hit rate 40% among 65; recombinant CLK3 kinase assay, 10 uM ATP; AID 504428, 2011; shares compounds with NTMT1 inhibitor;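 active means compounds that inhibited Clk3 enough in the ten-dose series to give a half-maximal potency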
DYRK1B inh – Kinase Inhibition Study on Inhibitors of Dyrk1b (Reaction Biology data). shares compounds with NTMT1 inhibitor. Recombinant Dyrk1b kinase assay, 10 uM ATP. Potency, µM, actives largely listed as inhibitors. hit rate 80% among 65. AID 504429, 2011;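 active means compounds whose dose response shows an inhibitor phenotype against the kinase Dyrk1b; inactive means compounds showing no inhibitor phenotype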
CLK1 RBC – Kinase Inhibition Study on Inhibitors of CDC-like Kinase 1 (Reaction Biology data). shares compounds with NTMT1 inhibitor. recombinant Clk1 kinase assay, 10 uM ATP. Potency, µM, actives largely listed as inhibitors. hit rate 90% among 65;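 active means compounds that block the splicing kinase Clk1 enough to give a fitted half-inhibition concentration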
Sfp qHTS opt – qHTS Assay for Inhibitos of Bacillus subtilis Sfp phosphopantetheinyl transferase (PPTase): Chemistry Optimization Followup. shares compounds with NTMT1 inhibitor. purified Sfp PPTase enzyme activity, qHTS. Potency, µM (highest dose often 114 µM), most hits filed as inhibitors. hit rate 78% among 230
Bsub HM489 growth – qHTS for Inhibitos of Bacillus subtilis Sfp phosphopantetheinyl transferase (PPTase): Chemistry Optimization Followup in B. Subtilis HM489. shares compounds with NTMT1 inhibitor. B. subtilis HM489 (acpS-) growth, BacTiter-Glo, 5 h. Potency, µM (series often up to 114 µM), most hits filed as inhibitors. hit rate 50% among 220. AID 540353, 2011
Sfp gel opt – Gel-Based Assay for Inhibitos of Bacillus subtilis Sfp phosphopantetheinyl transferase (PPTase): Chemistry Optimization Followup; hit rate 54% among 220; purified Sfp PPTase, gel-based product detection; Potency, µM (series often up to 250 µM), actives largely listed as inhibitors; shares compounds with NTMT1 inhibitor
Sfp inh SAR2 – qHTS Assay for Inhibitors of Bacillus subtilis Sfp phosphopantetheinyl transferase (PPTase): SAR Round 2 | shares compounds with NTMT1 inhibitor | Potency, µM (top dose mostly 57.1 µM), most hits filed as inhibitors | purified Sfp enzyme, PPTase activity, qHTS | hit rate 87% among 230
HSD17B4 inh – Extended Characterization of HPGD Inhibitors: Counterscreen Against HSD17b4 | shares compounds with NTMT1 inhibitor | purified HSD17B4, estradiol/NAD+, NADH fluorescence | Potency, µM (top dose mostly 57.1 µM), most hits filed as inhibitors | hit rate 10% among 230 | AID 743187, 2013
ALDH1A1 counter – Extended Characterization of HPGD Inhibitors: Counterscreen Against ALDH1A1. shares compounds with NTMT1 inhibitor. recombinant ALDH1A1, NADH fluorescence, propionaldehyde/NAD+. Potency, µM (series often up to 57.1 µM), most hits filed as inhibitors. hit rate 93% among 230. AID 743195, 2013
Target sequence (P00352 whole entry, looked up): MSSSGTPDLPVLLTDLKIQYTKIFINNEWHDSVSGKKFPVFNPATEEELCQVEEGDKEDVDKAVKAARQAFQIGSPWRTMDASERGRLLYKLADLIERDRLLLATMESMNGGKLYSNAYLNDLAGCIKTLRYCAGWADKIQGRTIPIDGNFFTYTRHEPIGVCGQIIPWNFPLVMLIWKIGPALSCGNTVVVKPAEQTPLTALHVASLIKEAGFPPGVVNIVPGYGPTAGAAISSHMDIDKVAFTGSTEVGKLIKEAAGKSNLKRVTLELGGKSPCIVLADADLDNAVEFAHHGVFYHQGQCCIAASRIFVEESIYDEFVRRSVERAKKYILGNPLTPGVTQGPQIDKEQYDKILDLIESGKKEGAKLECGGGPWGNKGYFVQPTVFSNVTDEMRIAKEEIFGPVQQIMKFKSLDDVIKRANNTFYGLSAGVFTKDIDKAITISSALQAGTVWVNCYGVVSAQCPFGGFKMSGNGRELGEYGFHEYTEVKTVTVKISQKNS
NNMT inh – Counterscreen qHTS for Inhibitors of N-terminal methyltransferase 1 (NTMT1): NNMT MTaseGlo assay. shares compounds with NTMT1 inhibitor. NNMT MTase-Glo luminescence, SAH detection. Potency, µM (top dose mostly 57.1 µM), hits mostly inhibitors. hit rate 10% among 120
Hits are given with their value; i = inactive; ? = inconclusive; nt = no result shown; ! = repeats disagree. Unless noted, the call rests on the fitted dose curve; in most records, active means well fitted curve in the direction sought with a large enough effect; inconclusive means small, poorly fitted or top-dose-only effect, or another doubt; inactive means no such curve, though single readings can be large; an effect the other way counts as inactive or inconclusive.

SMILES | TSG101-PTAP inh | NTMT1 inhibitor | GALK inh | HTT-AS promoter | HTT promoter inh | SKOV3 invasion | others
N=C(N)c1ccc2nc(-c3cc(CC(=O)N[C@@H](CC(=O)O)C(=O)O)cc(-c4cc(S(N)(=O)=O)ccc4O)c3O)[nH]c2c1 | nt | i | nt | nt | nt | nt
O=C1OC(c2ccc(O)cc2)C(O)=C1Cc1ccccc1 (configuration not stated) | nt | i | nt | nt | nt | nt
CCOC(=O)c1ccc(-c2ccc3ncnc(NCc4ccc(C)o4)c3c2)o1 | nt | ? | nt | nt | nt | nt | DYRK1A inh-1=5.82µM
Cc1ccnc(NC(=S)N2CCN(c3ccc(Br)cc3)CC2)c1 | nt | ? | nt | nt | nt | nt | Sfp qHTS opt=5.91µM;Bsub HM489 growth=23.5µM;Sfp gel opt=7.94µM;Sfp inh SAR2=1.82µM;HSD17B4 inh=i;ALDH1A1 counter=3.41µM
O=C(O)c1ccc(S(=O)(=O)N(Cc2ccc(OC(F)(F)F)cc2)c2ncc(C(F)(F)F)cc2Cl)cc1 | nt | i | nt | nt | nt | nt
Cc1cc(C)nc(NC(=S)N2CCN(c3ccc4ncccc4c3[N+](=O)[O-])CC2)c1 | nt | ? | nt | nt | nt | nt | Sfp qHTS opt=5.9µM;Bsub HM489 growth=i;Sfp gel opt=i;Sfp inh SAR2=2.9µM;HSD17B4 inh=i;ALDH1A1 counter=19µM
CCN(Cc1cccs1)c1ncnc2ccc(-c3ccc4c(c3)OCO4)cc12 | nt | ? | nt | nt | nt | nt | DYRK1A inh-1=0.164µM;CLK4 inh=0.014;DYRK1A inh-2=0.038µM;CLK2 inh=0.447µM;CLK3 RBC=6.17µM;DYRK1B inh=0.231µM;CLK1 RBC=0.014µM
CCOC(=O)c1ccoc1-c1ccc2ncnc(NCc3ncc[nH]3)c2c1 | nt | i | nt | nt | nt | nt | DYRK1A inh-1=?
O=C(Nc1cc(C(F)(F)F)cc(C(F)(F)F)c1)Nc1nnc(-c2ccncc2)s1 | nt | i | nt | nt | nt | nt
Cc1occc1-c1ccc2ncnc(NCc3ncc[nH]3)c2c1 | nt | i | nt | nt | nt | nt | DYRK1A inh-1=2.3µM

From PubChem
